Source: PubChem BioAssay
TDP1 cell noCPT – qHTS for Inhibitors of human tyrosyl-DNA phosphodiesterase 1 (TDP1): qHTS in cells in absence of CPT; DT40 Tdp1-/- hTDP1 cells, no CPT, ATP luminescence, 48 h; Potency, µM (doses to about 46.2 µM), actives largely listed as inhibitors; actives 15% (n = 420,000); note: nearly all actives have a fitted effect of over 55% in size
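Stably hTDP1-transfected Tdp1-null chicken DT40 cells were treated with library compounds minus camptothecin and grown for at least 48 hr at 37 °C, after which cellular ATP was quantified by luminescence.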
IL1B secr inh – qHTS for Inhibitors of Inflammasome Signaling: IL-1-beta AlphaLISA Primary Screen; THP-1 LPS/ATP IL-1B secretion, AlphaLISA, 16 h; active compounds read low; activity change, % at 57.5 µM; actives 4.7% (n = 360,000); in the data active = activity change below about -50%; inconclusive = mostly about -30% to -49%
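THP-1 cells pretreated 1 hr with compounds (up to 57.5 uM final), then stimulated with LPS (250 ng/mL final) plus ATP (1.25 mM final); secreted IL-1B measured by AlphaLISA after 16 hr, decreased signal indicating inhibition.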
TDP1 cell CPT – qHTS for Inhibitors of human tyrosyl-DNA phosphodiesterase 1 (TDP1): qHTS in cells in presence of CPT. chicken DT40 Tdp1-/-;hTDP1 cells + 20 nM CPT, ATP luminescence, 48 h. Potency, µM (highest dose often 46.2 µM), usual class: inhibitors. actives 12% (n = 420,000); note: nearly all actives have a fitted effect of over 55% in size
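Chicken DT40 Tdp1-/- cells complemented with human TDP1, 400 cells/well, exposed to compounds plus 20 nM camptothecin for at least 48 h at 37 C; viability read as ATP content by CellTiter-Glo luminescence.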
ELG1 DNA repair – qHTS screen for small molecules that inhibit ELG1-dependent DNA repair in human embryonic kidney (HEK293T) cells expressing luciferase-tagged ELG1; AID 504467, 2011; actives 2.3% (n = 330,000); Potency, µM (titrated, usually from 46.1 µM), actives largely listed as inhibitors; HEK293T ELG1-luciferase reporter, luminescence, 16 h; DNA damage induced by 5-fluorouridine; note: nearly all actives have a fitted effect of over 55% in size
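HEK293T cells expressing luciferase-tagged ELG1 (2,000/well) received 5-Fluorouridine plus compound or DMSO for 16 hr at 37 °C. Luciferase was read by ONE-Glo luminescence after 30 min at room temperature.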
HT1080 IDH1KD tx – qHTS for induction of synthetic lethality in tumor cells producing 2HG: qHTS for the HT-1080-IDH1KD cell line. HT-1080 IDH1 knockdown viability, ATP luminescence, 48 h. actives 2% (n = 360,000). Potency, µM (doses to about 46.1 µM), most hits filed as cytotoxic. AID 686971, 2013
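Cytotoxicity counter-line: IDH1KD HT-1080, 48 h, CellTiter-Glo. Curves classed by r2, magnitude and activity.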
HT1080-NT tox – qHTS for induction of synthetic lethality in tumor cells producing 2HG: qHTS for the HT-1080-NT fibrosarcoma cell line. AID 686970, 2013. actives 1.6% (n = 360,000). Potency, µM (highest dose often 46.1 µM), actives largely listed as cytotoxic. HT-1080-NT fibrosarcoma viability, CellTiter-Glo ATP luminescence, 48 h;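 note: NT is the 2HG producing partner of a matched IDH1 knockdown line; nearly all actives have a fitted effect of over 55% in size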
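Luminescent CellTiter-Glo readout after 48 hours of compound exposure at 37 degrees C defined viability of HT-1080-NT cells. Activity was normalized to DMSO wells and cell-free media wells; concentration-response curves were fitted and assigned curve classes.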
Hits are given with their value; - = inactive; ? = inconclusive; . = not tested or not shown; [ ] = remark or other dose. Hits are enriched below; roughly 19% of the tested compounds scored in any of these assays. Unless noted, calls come from the whole dose curve; as a rule, active = well fitted curve in the direction sought with a large enough effect; inconclusive = small, poorly fitted or top-dose-only effect, or another doubt; inactive = no such curve, though single readings can be large; an effect the other way counts as inactive or inconclusive.

SMILES	TDP1 cell noCPT	IL1B secr inh	TDP1 cell CPT	ELG1 DNA repair	HT1080 IDH1KD tx	HT1080-NT tox
Cc1ccc(CSC2=Nc3ccccc3C3=NC(CCC(=O)NCc4cccs4)C(=O)N23)cc1 (centres undefined)	?	.	-	.	.	.
O=c1c(O)c(-c2cccs2)oc2ccccc12	?	-	?	?	-	?
CCCS(=O)(=O)Nc1ccc2cn[nH]c2c1	-	-	-	-	-	-
N[C@H](CO)Cc1cnc[nH]1	-	.	-	.	.	.
Cc1cccc(N2CCN(C(=O)CCc3nc4ccccc4[nH]3)CC2C)c1 (centres undefined)	?	-	?	?	-	-
COc1ccc2cc(CN(CCCN3CCOCC3)Cc3nnnn3C3CCCC3)c(=O)[nH]c2c1	-	-	?	-	-	-
Cc1ccccc1NC(=S)NCc1cccs1	?	-	-	-	-	-
COc1ccc(-c2c(C#N)c(SCC(=O)c3cc4ccccc4oc3=O)nc(C)c2C(=O)Nc2ccccc2)cc1	?	-	?	?	-	-
CC(=O)c1ccc(NS(=O)(=O)c2c(C)nc3scc(C)n3c2=O)cc1	-	.	-	.	.	.
COc1ccc(CNC(=O)C[C@H]2C[C@H](C(=O)N(C(C)C)C(C)C)[C@@]3(C)c4[nH]c5cc(-c6ccco6)ccc5c4CCN3C2=O)cc1OC	?	-	18µM	?	-	-
O=C(N[C@H]1C/C=C\C[C@H](CC(=O)N(CCO)Cc2ccccc2)C(=O)N[C@@H](c2ccccc2)COC1=O)OCC1c2ccccc2-c2ccccc21	13µM	-	7.3µM	-	-	-
CC[n+]1c(/C=C2\Sc3ccccc3N2C)ccc2cccc(C)c21	0.517µM	-99.6	0.517µM	?	10.3µM	13µM
COc1ccc(NC(=O)Cn2ncc3c([nH]c4ccccc43)c2=O)cc1Cl	?	.	-	.	.	.
COc1ccc(S(=O)(=O)N2CCCOC2CNC(=O)C(=O)NCc2ccccc2F)cc1C (centres undefined)	?	-	-	-	-	-
Cc1cc2ccccc2n1CCNC(=O)C1CCCC1	?	-	-	-	-	-
CS(=O)(=O)N1CCN(c2ccc(NC(=O)c3ccc([N+](=O)[O-])o3)cc2)CC1	7.3µM	-97	2.6µM	?	?	?
CCCCNC(=O)/C(C#N)=C/c1ccc(F)cc1F	?	-90	?	-	-	-
COc1ccc(-c2nn3c(-c4ccccn4)nnc3s2)cc1OC	-	-51	?	?	-	-
CCOc1ccc(NC(=O)CSc2nnc(-c3ccccc3Cl)n2Cc2ccco2)cc1	18µM	-	21µM	?	?	?
O=C([C@@H]1C[C@@H](Sc2nc3ccccc3[nH]2)CN1CC1CCCCC1)N1CCOCC1	-	.	-[9.04 µM]	.	.	.
COc1ccc(CNC(=O)[C@@H](NC(=O)C2CCN(C(=O)[C@@H](N)CCSC)CC2)C(C)C)cc1	-	-	-	-	-	-
COc1ccc2[nH]c3c(N4CC(C)OC(C)C4)ncnc3c2c1 (centres undefined)	15µM	-	?	?	-	-
COC(=O)c1ccc(COc2ccccc2/C=C(\C#N)C(=O)Nc2c(C)cccc2C)cc1	13µM	-79	13µM	26µM	18µM	18µM
NC(=O)c1nsc(C(=O)N(c2cccc(F)c2)C(C(=O)NC2CCCC2)c2ccco2)c1N (centres undefined)	?	-	-	?	-	?
CC1(C)CC(NS(=O)(=O)c2ccc(C(C)(C)C)cc2)CC(C)(C)N1	?	-	-	-	-	-
SMILES	TDP1 cell noCPT	IL1B secr inh	TDP1 cell CPT	ELG1 DNA repair	HT1080 IDH1KD tx	HT1080-NT tox
O=C(NCc1ccncc1)C1Cc2c(-c3ccc(Cl)cc3)ccnc2O1 (centres undefined)	?	-	?	.	-	-
Cc1ccc(CNC(=O)C2CN(S(C)(=O)=O)c3cc(Cl)ccc3O2)cc1 (centres undefined)	?	-	-	-	-	-
O=C(Cn1c(=O)oc2cc(S(=O)(=O)N3CCCCC3)ccc21)Nc1cccc(Cl)c1	9.2µM	.	8.2µM	.	.	.
Cc1cc(SCC(=O)NCc2ccccc2Cl)nc(=O)[nH]1	-	.	-	.	.	.
CCC(=NCCc1c(C)[nH]c2ccc(OC(F)(F)F)cc12)C1=C(O)CC(c2ccccc2)CC1=O (centres undefined)	5.8µM	-	4.61µM	?	5.8µM	4.11µM
COc1ccc(C(=O)c2c(-c3cccc(C)c3)oc3ccc(N4CCOCC4)cc23)cn1	15µM	?	?	-	-	-
COC(=O)c1cc(C(=O)OCC(=O)Nc2ccc(N3CCOCC3)cc2)cc([N+](=O)[O-])c1	-	-	-	?	-	-
Clc1ccccc1OCCn1nnc2ccccc21	-	-	-	?	-	-
O=C1C=CC(=O)C(C2=C3C(=O)N(CCc4ccccc4)CC(=O)N3CCC2)=C1	1.3µM	?	1.3µM	?	?	-
O=S(=O)(Nc1ccc(F)c(C(F)(F)F)c1)c1ccc(N2CCCCS2(=O)=O)cc1	11.6µM	.	20.6µM	.	.	.
COc1ccc(C(=O)On2c(-c3ccc(Br)cc3)nc3ccccc3c2=O)cc1	18µM	?	?	?	?	?
S=C(NCCCCN(Cc1ccc(Cl)cc1)c1ccc(Br)cn1)NCCCc1cnc[nH]1	-	.	7.1µM	.	.	.
O=C(N[C@@H](Cc1ccccc1)C(=O)OCc1ccccc1)c1nc[nH]c1C(=O)NCc1ccccc1	?	-	18µM	-	-	?
O=S(=O)(c1cccc(C(F)(F)F)c1)n1c(/C=C/c2ccccc2)nc2ccccc21	10µM	.	8.2µM	.	.	.
Cc1ccc(OCc2ccc(C(=O)NN)o2)cc1C	-	-	-	?	-	-
O=C(COc1cccc(Cl)c1)Nc1ccc2c(c1)CCC2	-	-	-	?	-	-
Cn1c(=NC(=O)CCS(=O)(=O)c2ccccc2)sc2cc(F)ccc21	?	-	?	?	-	-
O=S(=O)(Nc1ccc(S(=O)(=O)Nc2ncccn2)cc1)c1ccccc1	-	-	-	-	-	-
O=C(CSc1nnnn1-c1ccccc1)Nc1ncc2c(n1)CC(c1ccccc1)CC2=O (centres undefined)	?	-	16µM	-	-	-
CCN(CC(=O)NC1CCS(=O)(=O)C1)c1nc(-c2ccccc2)nc2ccccc12 (centres undefined)	?	?	?	13µM	-	-
COc1cc(/C=N\Nc2nc(-c3ccc(C)cc3)c(NC(C)=O)s2)ccc1O	-	-62.1	-	?	-	-
Cc1cccc(C)c1OCCCn1c(CCNC(=O)C2CCCCC2)nc2ccccc21	18µM	.	15µM	.	.	.
